# In PubChem BioAssay AID488969 (Vanderbilt High Throughput Screening Facility, 2010):
# Whole data set: some 110,000 compounds, median “z-score” near -0.1, cut for the highest 2% near 2. This excerpt belongs to a sample that is enriched for the highest values. The source made the active and inactive calls.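 How the source made its calls: active means z-score in the third read window above 3 or below -3; inactive means the rest.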
# Biological target: Metabotropic glutamate receptor 8 (Rattus norvegicus) (UniProt P70579)
# Sequence (P70579 whole entry, looked up): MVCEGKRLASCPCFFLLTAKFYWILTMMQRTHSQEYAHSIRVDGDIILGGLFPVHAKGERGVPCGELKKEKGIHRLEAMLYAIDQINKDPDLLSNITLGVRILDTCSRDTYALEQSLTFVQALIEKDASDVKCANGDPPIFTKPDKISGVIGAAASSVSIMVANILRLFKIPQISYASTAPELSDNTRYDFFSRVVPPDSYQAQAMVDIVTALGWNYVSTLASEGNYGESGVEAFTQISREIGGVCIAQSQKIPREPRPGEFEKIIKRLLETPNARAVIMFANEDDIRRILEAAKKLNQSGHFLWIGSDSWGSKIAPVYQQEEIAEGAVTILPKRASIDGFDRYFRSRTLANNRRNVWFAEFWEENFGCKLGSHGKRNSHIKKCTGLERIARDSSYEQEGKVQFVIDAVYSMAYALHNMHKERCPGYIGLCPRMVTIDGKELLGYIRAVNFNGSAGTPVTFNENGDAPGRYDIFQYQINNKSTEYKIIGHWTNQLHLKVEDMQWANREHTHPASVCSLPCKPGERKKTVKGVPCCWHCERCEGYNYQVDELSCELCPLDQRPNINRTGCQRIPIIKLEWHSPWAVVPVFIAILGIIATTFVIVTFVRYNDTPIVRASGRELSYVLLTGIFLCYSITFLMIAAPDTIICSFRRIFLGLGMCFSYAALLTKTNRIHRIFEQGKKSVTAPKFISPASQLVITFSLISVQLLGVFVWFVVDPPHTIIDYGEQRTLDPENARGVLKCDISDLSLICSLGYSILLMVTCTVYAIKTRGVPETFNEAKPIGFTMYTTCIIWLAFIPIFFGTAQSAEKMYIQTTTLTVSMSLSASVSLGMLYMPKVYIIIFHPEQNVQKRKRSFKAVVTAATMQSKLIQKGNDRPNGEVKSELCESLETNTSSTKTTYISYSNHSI
# Test: mGluR8 Gi/Go-coupled signaling modulation – cell-based, rat, thallium flux, HTS, primary screen (AID 488969)
# Conditions: HEK293 rat mGluR8, GIRK (G protein-gated inwardly rectifying potassium channel) thallium flux, FluoZin2; at 10 µM; stronger effect = higher value; submaximal glutamate (EC20) added with thallium
row,Compound,z-score
1,CCOC(=O)C1=C(CSc2nc(-c3ccccc3)ccc2C#N)OC(N)=C(C#N)C1c1ccccc1 (configuration not stated),2.03
2,Cc1ccccc1Cn1c(=N)n(CC(=O)c2ccco2)c2ccccc21,2.17
3,Cc1ccc(C(=O)NC(=S)Nc2ccccc2C(F)(F)F)cc1,6.32 (active)
4,Cc1conc1NC(c1cccs1)c1ccc2cccnc2c1O (configuration not stated),3.41 (active)
5,CCN(CC)S(=O)(=O)c1cccc(C(=O)N2CC(O)CC2C(=O)OC)c1 (configuration not stated),-0.00902
6,CC(NC(=O)COc1ccccc1-c1ccccc1)c1ccccc1 (configuration not stated),-0.192
7,NC(N)=NS(=O)(=O)c1ccc(NC(=S)NC(=O)c2sc3ccccc3c2Cl)cc1,0.0467
8,CC(=O)Nc1ccc(C(=O)N/N=C/c2cccnc2)cc1,-0.709
9,Cc1cccc(Nc2n[nH]c(C)c2[N+](=O)[O-])c1,0.073
10,C=CCSc1nc2sc3c(c2c(=O)n1CC=C)CCc1ccccc1-3,-0.139
11,S=C1Nc2ccccc2Sc2ccc(Cl)cc21,4.1 (active)
12,Cc1ccc(-n2cc[nH]c2=S)cc1C,1.42
13,CCN(CC)C(=O)n1nc(C)c(CN2C(=O)c3ccccc3C2=O)c1C,-0.151
14,COc1cccc2c1OC[C@@H](CO)[C@H]2N(C)C(=O)Nc1ccccc1,6.33 (active)
15,Cc1ccc(-n2c(O)c(C=NCc3ccccn3)c3ccccc3c2=O)cc1,-0.774
16,NNC(=O)c1cnn(Cc2ccccc2)c1N,0.0742
17,NNC(=O)c1nnn(-c2nonc2N)c1-c1cccs1,-0.0988
18,CCOC(=O)N1CCC(N2C(=O)c3ccccc3C2Nc2c(C)cccc2C)CC1 (configuration not stated),-0.177
19,Cc1cc(N2CCOCC2)nc2ccccc12,-0.0968
20,Cc1cc2nc(CCN(Cc3cccnc3)C(=S)Nc3ccccc3)[nH]c2cc1C,0.259
21,CCNC(=S)N/N=C1\CCCCc2ccccc21,1.57
22,COn1c(=S)[nH]c2ccccc2c1=O,1.06
23,CCCCCn1c(CN(C)Cc2ccccc2)nc2c1c(=O)n(C)c(=O)n2C,0.218
24,CC(=O)Oc1ccc2c(c1)cc(C)n2C,0.458

row,Compound,z-score
1,OC(COCc1ccc2c(c1)OCO2)CN1CCN(Cc2ccccc2)CC1 (configuration not stated),-0.00855
2,CC(C)C1Oc2ccccc2N(CC(=O)NCCCN2C(C)CCCC2C)C1=O (configuration not stated),0.132
3,CCC1=NN(C(=O)c2cccc(Br)c2)C(O)(c2ccc(Br)cc2)C1 (configuration not stated),3.84 (active)
4,Cc1cc(C(=O)N2CCC(Cc3ccccc3)CC2)ccc1[N+](=O)[O-],-0.573
5,CN(C)S(=O)(=O)c1cccc(NC(=S)NN=C(Cc2ccccc2)Cc2ccccc2)c1,0.673
6,CCCCN1C2=C(C(=O)CCC2)C(c2ccc(Cl)c(Cl)c2)C2=C1c1ccccc1C2=O (configuration not stated),-0.878
7,Clc1cccc(Cl)c1CO/N=C/c1c(-c2ccccc2)nc2n1CCS2,-0.177
8,O=C(Cc1ccc(Cl)cc1)Nc1cccc(S(=O)(=O)Nc2ccccc2F)c1,0.371
9,CCCCNC(=S)NC(=O)c1ccccc1Br,6.17 (active)
10,COc1cc2c(cc1NC(=O)COc1ccc3ccccc3c1)oc1ccccc12,-0.183
11,O=C(Cc1c(F)cccc1Cl)N1CCCC1,0.183
12,O=C(O)c1c(F)c(F)cc2ccccc12,0.365
13,C/C(=N\NC(=O)c1ccc(Cl)cc1)c1ccc(Br)s1,8.88 (active)
14,Cc1ccccc1OCC(=O)NNC(=S)NC(=O)c1ccco1,8.07 (active)
15,CCOc1cc2[nH]c(=S)n(C(C)C)c(=O)c2cc1OCC,9.84 (active)
16,CCOC(=O)N1CCC(NC(=O)c2cnn3c2NC(c2ccco2)CC3C(F)(F)F)CC1 (configuration not stated),4.33 (active)
17,COc1cccc(NC(=O)COc2ccc(C)cc2)c1,4.04 (active)
18,COc1ccc(OCC(=O)N/N=C/c2ccsc2)cc1,0.604
19,O=C(CSc1nnc(NC2CCCCC2)s1)NN1C(=O)NC2(CCCCC2)C1=O,0.151
20,Cc1ccc(C2c3c(oc4ccccc4c3=O)C(=O)N2CCCN2CCOCC2)o1 (configuration not stated),0.634
21,COC(=O)c1ccccc1NC(=S)N(Cc1ccc2c(c1)OCO2)Cc1cc2cc(OC)ccc2[nH]c1=O,-0.529
22,Cc1cc(C)nc(Sc2ncnc3sc4c(c23)CCC4)n1,5.12 (active)
23,Cc1ccc2[nH]c(=O)c(CN(CCO)C(=O)N(C)C)cc2c1,-0.0536
24,Cc1ccc(Cn2ncc3c(NCCCN4CCOCC4)ncnc32)cc1,-0.227

row,Compound,z-score
1,COc1cc(-c2nnc(-c3cccs3)o2)cc(OC)c1OC,2.27
2,CN1CC(=O)N(CC(=O)NCc2ccc3c(c2)OCO3)C1=O,-0.14
3,CCOC(=O)C1C(=O)CC(C)(O)C(C(=O)OCC)C1c1ccc(N(CC)CC)cc1 (configuration not stated),-0.205
4,CCOC(=O)c1cc(-c2ccc(OC(F)F)cc2)nc2nc(SC)[nH]c(=O)c12,-0.208
5,CCn1c(=NC(=O)c2ccc(N3C(=O)CCC3=O)cc2)sc2c(OC)ccc(OC)c21,-0.536
6,C/C(=N\NC(=O)CNc1cccc(C)c1)c1ccc(Br)s1,0.0989
7,O=c1ccc(/C=C/c2ccccc2)nn1Cc1ccc(Cl)cc1Cl,0.353
8,O=C(N/N=C/C=C/c1ccccc1)c1cccc(Br)c1,0.831
9,CC(C)c1[nH]nc2c1C(c1cccc(OC(=O)N3CCOCC3)c1)C(C#N)=C(N)O2 (configuration not stated),-1.23
10,O=C(O/N=C\c1ccc(N2CCCCC2)c([N+](=O)[O-])c1)c1cccc(C(F)(F)F)c1,0.31
11,CCOc1ccc(NC(=O)CNC(=O)c2ccc(OC)c(OC)c2)cc1,-0.166
12,COc1cc(C(=O)Nc2ccc(Oc3ncnc4sc(-c5ccccc5)cc34)cc2)cc(OC)c1OC,0.344
13,O=C(Cc1ccccc1)NC(NNc1ccccc1)(C(F)(F)F)C(F)(F)F,-0.447
14,COc1cc2cnncc2cc1OC,3.21 (active)
15,Cc1csc2nc(CNS(=O)(=O)N(C)C)cn12,-0.402
16,COc1cc2[nH]c(=O)n(CCC(=O)N3CCC(N4CCCCC4)CC3)c(=O)c2cc1OC,0.8
17,CC(C)c1nc(N2CCCC2)c(C#N)c2c1CCCC2,0.908
18,Brc1ccc2[nH]c3c(N4CCc5ccccc5C4)ncnc3c2c1,-0.00372
19,CCC(Sc1ncnc2sc(C)c(C)c12)C(=O)OC (configuration not stated),-0.469
20,COC(=O)CN1C(=O)CSc2ncccc21,0.767
21,N#Cc1c(N)nc2c(c1-c1ccncc1)CCCC2,-0.232
22,CCOC(=O)c1c(CN2CCN(Cc3ccccc3)CC2)n(C)c2cc(Br)c(OC)cc12,0.132
23,CCOC(=O)C1CCN(C(=O)C23CC4CC(CC(C4)C2)C3)CC1,0.212
24,COC(=O)c1sccc1NC(=O)COc1ccccc1Cl,-0.212
